Only some compounds are listed: those with a hit (about 2.6% of all), similar ones and a draw of the others.
TROY signal inh: inhibitors of TROY-dependent NF-kB signaling | Q293 LMP1-TROYcd NF-kB luciferase reporter, 4 h | inhibition, % at 10 µM | 360,000 compounds, 0.98% hits;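 active means compounds whose plate-normalised and pattern-corrected inhibition of the luciferase reporter signal at the single screening dose is 50% or more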
TWEAK-Fn14 inh: inhibitors of TWEAK-Fn14 interaction signaling. inhibition, % at 10 µM. TWEAK-stimulated Fn14 reporter cells, luciferase luminescence, 8 h. 360,000 compounds, 2% hits; in the data active means inhibition above about 50%
EWS-Fli block: inhibitors of EWS/Fli oncoprotein transcriptional activity; A673 NR0B1-luciferase reporter, viability-normalised; inhibition, % at 12.6 µM; 350,000 compounds, 0.67% hits; AID 651661;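 active means mean inhibition of at least 50% after viability correction, with every replicate also passing that limit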;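 further: firefly luciferase signal divided by Alamar Blue viability fluorescence both relative to DMSO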
LMP1 NFkB inh: Epstein-Barr LMP1 NF-kappaB reporter inhibition | inhibition, % at 12.5 µM | AID 504558 | 350,000 compounds, 0.69% hits | LMP1-induced NF-kappaB luciferase reporter cells, luminescence; in the data active means inhibition above about 41%;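 further: 0% = neutral control wells and 100% = reference inhibitor control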
LGR2 antag: Drosophila LGR2 receptor signaling inhibition; HEK293 LGR2, CRE-luciferase, bursicon-stimulated, 4 h; inhibition, % at 9.99 µM; 380,000 compounds, 0.35% hits;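 active means drop in luminescence signal, shown as inhibition above about 50% in the replicate tests, limit read from the data, passing the limit was not always enough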;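 further: agonist challenge used bursicon conditioned medium at about half maximal strength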
An asterisk follows results filed as active; ? = inconclusive; nt = no result shown.

SMILES	TROY signal inh	TWEAK-Fn14 inh	EWS-Fli block	LMP1 NFkB inh	LGR2 antag
CC(=NNC(=S)N1CC2CCC(CC2)C1)c1cnccn1	-8	-10	3	66*	-1
O=C1C(=Cc2ccccn2)CCc2ccccc21	-25	54*	-44	-2	5
Cc1ccc(NC(=O)c2nc(S(=O)(=O)Cc3ccccc3)ncc2Cl)cc1	80*	67*	61*	24	4
Cc1cccc(C)c1NC(=O)CSc1ncnc2[nH]ncc12	-2	22	-2	-2	-39
CCc1ccc2c(Cl)c(C(=O)N/N=C/c3c[nH]c4ccccc34)sc2c1	-42	-7	nt	-12	nt
CN1CCc2c(sc(NC(=O)c3ccc([N+](=O)[O-])o3)c2C(N)=O)C1	65*	52*	67*	-3	3
CC(C)(C)c1ccc(C(=O)Nc2cccc3c(=O)[nH][nH]c(=O)c23)cc1	53*	80*	nt	37	25
Cn1c(=O)c2ncn(CC(=O)Nc3ccc(N4CCOCC4)cc3)c2n(C)c1=O	2	-9	nt	6	14
CC(=O)Nc1ccc(S(=O)(=O)N2CCN(S(=O)(=O)N3CCCCCC3)CC2)cc1	7	-2	nt	5	12
CC(=O)N(C)C[C@H]1Oc2cc(C#CC(C)C)ccc2S(=O)(=O)N([C@@H](C)CO)C[C@@H]1C	nt	nt	4	nt	-5
Cc1ccc(NC(=O)/C(C#N)=C/c2cc(C)n(-c3ccc(N4CCOCC4)c([N+](=O)[O-])c3)c2C)c(C)c1	13	54*	nt	27	6
COc1ccccc1C#Cc1ccc([C@@H]2[C@@H](C#N)N(C(=O)C3CCCCC3)[C@H]2CO)cc1	nt	nt	0	nt	nt
COc1ccc2nc3cc(Cl)ccc3c(Nc3cc(C(C)C)c(O)cc3C)c2c1	26	63*	4	19	10
CC1CCC(=C(C#N)c2nc(-c3cc4ccccc4oc3=O)cs2)CC1 (stereo not drawn)	47	54*	nt	-41	nt
COCC(=O)N1C[C@H](C)[C@H](OC)CN(C)C(=O)c2ccc(NC(=O)c3cc(C)on3)cc2OC[C@@H]1C	nt	nt	-3	nt	7
Cc1ccccc1S(=O)(=O)N1CC(=O)N2[C@@H](CO)[C@@H](c3ccc(C#Cc4ccccc4)cc3)[C@@H]2C1	nt	nt	nt	nt	-10
COC(=O)c1ccc(CSc2ncnc3c2nnn3-c2ccc(F)cc2)o1	55*	-22	nt	-3	nt
CCCCCc1ccc(OCCCC[n+]2ccc(C)cc2)c(CCCCC)c1	50*	68*	33	20	54*
Cc1nc2c(-c3ccc(F)cc3)cnn2c(N)c1-c1ccccc1	94*	104*	32	15	64*
COc1ccc(NC(=O)N(C)C[C@H]2OCCCC[C@@H](C)Oc3ccc(NC(=O)Nc4c(C)noc4C)cc3C(=O)N([C@H](C)CO)C[C@@H]2C)cc1	nt	nt	-8	nt	-1
COc1cccc(NC(=O)/C=C/c2ccco2)c1	-24	-5	-88	-31	-89
COc1ccc(S(=O)(=O)Nc2ccc3c(c2)CC(=O)N([C@@H](C)CO)C[C@H](C)[C@H](CN(C)C)O3)cc1	nt	nt	-2	nt	1
COc1ccccc1NC(=O)C(C)OC(=O)C1CC(=O)N(c2ccc3c(c2)OCCO3)C1 (stereo not drawn)	4	-3	2	-4	-1
COc1cc(NC(=O)CN2CC(c3ccccc3)CC2=O)cc(OC)c1 (stereo not drawn)	-23	9	-1	-4	10
CCOC(=O)N1C/C(=C\c2ccccc2)C(=O)/C(=C/c2ccccc2)C1	74*	0	46	-49	29
SMILES	TROY signal inh	TWEAK-Fn14 inh	EWS-Fli block	LMP1 NFkB inh	LGR2 antag
CCCNC(=O)C[C@H]1CC[C@H]2[C@H](COc3ccc(NC(=O)c4cccc(Cl)c4)cc3C(=O)N2C)O1	nt	nt	2	nt	6
Cc1ccc(NC(=O)Cc2nnc(SCC(=O)NC3CCCC3)n2C)cc1C	7	31	2	45*	0
CC1=[N+](C)c2c(ccc3cccnc23)C1(C)C	45	78*	20	20	?
COC(=O)C1=C(C(=O)OC)[C@@H]2N(Cc3ccccc3)c3ccccc3[C@@]23C[C@@H](C(=O)OC)N(C(=O)COCc2ccccc2)C3=N1	24	51*	nt	2	nt
CC(OC(=O)CCCSc1nc2ccccc2s1)C(=O)NC(N)=O (stereo not drawn)	11	22	9	0	5
COc1ccc(CNC(=O)c2cccc3c(-c4ccc(F)c(F)c4)coc23)cc1OC	45	64*	nt	nt	nt
CC(C)NC(=O)Nc1ccc2c(c1)CC(=O)N([C@H](C)CO)C[C@H](C)[C@@H](CN(C)C(=O)Nc1ccc(C(F)(F)F)cc1)O2	nt	nt	2	nt	16
CC(=O)O[C@H]1CC[C@@]2(C)C(=CC[C@H]3[C@@H]4CC[C@H](C(C)=O)[C@@]4(C)CC[C@@H]32)C1	5	-12	-5	54*	-3
O=C(N/N=C/c1ccc2cccc(OCc3ccccc3)c2n1)c1ccc(Br)cc1	14	66*	nt	-3	nt
Cc1cc2[nH]c3c4ccccc4nc(C)c3c2cc1C	78*	-72	61*	-40	-8
O=C(c1cc(-c2ccc(Cl)cc2)on1)N1CCOCC1	8	51*	nt	4	-14
Oc1cccc(/C=N/n2c(C3CCCCC3)n[nH]c2=S)c1	11	-4	-2	0	4
O=C(Nc1ccc(-c2nc3cccnc3s2)cc1)C1CCCO1 (stereo not drawn)	60*	99*	66*	65*	90*
Cc1ccc(Nc2nc(CSc3nnc(-c4ccc(F)cc4)n3C)cs2)cc1	59*	64*	-12	-34	-48
COc1ccc(C(=O)NNC(=S)NC(=O)/C=C/c2cccs2)cc1	6	-19	2	13	29
COc1ccc(S(=O)(=O)n2nc(OC(=O)c3ccc(C)cc3)cc2N)cc1	59*	19	nt	3	nt
COc1ccc2nc(NC(=O)c3ccccc3C(=O)O)sc2c1	-15	6	3	-2	11
C[C@@H]1CCCCO[C@@H](CN(C)C(=O)Nc2ccc(F)cc2)[C@@H](C)CN([C@H](C)CO)C(=O)c2cc(NC(=O)CCCCCC(=O)Nc3ccccc3N)ccc2O1	nt	nt	-5	nt	-9
CC(C)(C)[C@H]1C=C(C(=O)Nc2ccccc2)O[C@@H](OCCCCO)C1	84*	84*	2	6	-35
O=C(Nc1cccc(S(=O)(=O)N2CCOCC2)c1)c1ccc2c(=O)n3c(nc2c1)CCCCC3	32	31	14	10	28
C[C@@H]1CN([C@@H](C)CO)C(=O)c2cc(NC(=O)CCC(F)(F)F)ccc2O[C@@H](C)CCCCO[C@H]1CN(C)C(=O)CCC(F)(F)F	nt	nt	-2	nt	-2
O=C(Nc1ccn(Cc2ccccc2F)n1)c1ccc(COc2ccccc2Cl)cc1	53*	62*	nt	12	nt
COc1ccc(-c2cc(C(F)(F)F)nc(S(=O)(=O)CCCC(=O)Nc3cc(C)on3)n2)cc1OC	52*	96*	5	-1	90*
Cc1ccc(/C=C/C(=O)C2C(=O)c3ccccc3C2=O)cc1	-6	13	nt	47*	7
CN(C)C(=O)c1ccc(-c2ccccc2[C@@H]2[C@@H](C#N)N(C(=O)C3CCCC3)[C@@H]2CO)cc1	nt	nt	-4	nt	11
O=C(CNc1cccc2ccccc12)N/N=C/c1ccc([N+](=O)[O-])o1	17	56*	36	-6	19
CN(C)CCCNS(=O)(=O)c1ccc(N2CCN(Cc3ccc4c(c3)OCO4)CC2)c([N+](=O)[O-])c1	27	35	52*	0	5
CC(C)(C)N1C(=O)c2ccc(C(=O)Nc3cc(C(=O)O)cc(C(=O)O)c3)cc2C1=O	16	99*	-3	5	23
C[C@H]1CN([C@@H](C)CO)C(=O)CCCn2cc(nn2)CO[C@@H]1CN(C)C	nt	nt	-8	nt	5
COCCn1c(C)cc(C(=O)CSc2nc3ccccc3o2)c1C	5	-7	nt	-14	nt

From PubChem BioAssay
